# Screens (PubChem)
# The list is not random: actives were taken first. Their share in the collection is about 19%.
# HT1080-NT tox – qHTS for induction of synthetic lethality in tumor cells producing 2HG: qHTS for the HT-1080-NT fibrosarcoma cell line; HT-1080-NT fibrosarcoma viability, CellTiter-Glo ATP luminescence, 48 h; Potency, µM (doses to about 46.1 µM), usual class: cytotoxic; 360,000 compounds, 1.6% hits;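 further: NT is the 2HG producing partner of a matched IDH1 knockdown line; nearly all actives have a fitted effect of over 55% in size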
#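 Fibrosarcoma NT cells, 750 per well in 5% FBS RPMI, were exposed to compound for 48 hours. Viability: CellTiter-Glo luminescence.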
# DT40 TDP1 no CPT – qHTS for Inhibitors of human tyrosyl-DNA phosphodiesterase 1 (TDP1): qHTS in cells in absence of CPT. DT40 Tdp1-/- hTDP1 cells, no CPT, ATP luminescence, 48 h. Potency, µM (series often up to 46.2 µM), most hits filed as inhibitors. 420,000 compounds, 15% hits. AID 686978, 2013; further: nearly all actives have a fitted effect of over 55% in size
#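 Cells were dispensed at 400 per well, compounds added by pin tool, plates incubated ≥48 hr at 37 °C, then CellTiter-Glo added for 30 min at room temperature before luminescence reading. Line: DT40 Tdp1-/- complemented with hTDP1; camptothecin omitted.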
# ELG1 DNA repair – qHTS screen for small molecules that inhibit ELG1-dependent DNA repair in human embryonic kidney (HEK293T) cells expressing luciferase-tagged ELG1. HEK293T ELG1-luciferase reporter, luminescence, 16 h; DNA damage induced by 5-fluorouridine. Potency, µM (highest dose often 46.1 µM), hits mostly inhibitors. 330,000 compounds, 2.3% hits; further: nearly all actives have a fitted effect of over 55% in size
#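 In this reporter screen, reduction of luminescence relative to DMSO vehicle indicated activity. Compounds and 5-fluorouridine were added together to 2,000 cells per well, incubated for 16 hr at 37 °C, then developed with ONE-Glo.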
# HT1080 IDH1KD tx – qHTS for induction of synthetic lethality in tumor cells producing 2HG: qHTS for the HT-1080-IDH1KD cell line | AID 686971, 2013 | Potency, µM (titrated, usually from 46.1 µM), usual class: cytotoxic | 360,000 compounds, 2% hits | HT-1080 IDH1 knockdown viability, ATP luminescence, 48 h
#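 Cytotoxicity counter-line: IDH1KD HT-1080, 48 h, CellTiter-Glo. Curves classed by r2, magnitude and activity.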
# DT40 TDP1 CPT – qHTS for Inhibitors of human tyrosyl-DNA phosphodiesterase 1 (TDP1): qHTS in cells in presence of CPT; Potency, µM (series often up to 46.2 µM), actives largely listed as inhibitors; chicken DT40 Tdp1-/-;hTDP1 cells + 20 nM CPT, ATP luminescence, 48 h; 420,000 compounds, 12% hits; further: nearly all actives have a fitted effect of over 55% in size
#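 Chicken DT40 Tdp1-/- cells stably complemented with human TDP1 were seeded at 400 cells/well in medium containing 20 nM camptothecin, exposed to pin-transferred compounds, and grown at 37 °C for at least 48 hr. Viability was read as ATP luminescence.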
# IL-1B inflam inh – qHTS for Inhibitors of Inflammasome Signaling: IL-1-beta AlphaLISA Primary Screen; THP-1 LPS/ATP IL-1B secretion, AlphaLISA, 16 h; hits give low values; activity change, % at 57.5 µM; 360,000 compounds, 4.7% hits; in the data active means activity change below about -50%; inconclusive means mostly about -30% to -49%
#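 THP-1 cells pretreated 1 hr with compounds (up to 57.5 uM final), then stimulated with LPS (250 ng/mL final) plus ATP (1.25 mM final); secreted IL-1B measured by AlphaLISA after 16 hr, decreased signal indicating inhibition.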
# A number is an active result; . = inactive; ? = inconclusive; / = not tested or not shown; [ ] = remark or other dose. Unless noted, the call rests on the fitted dose curve; in most records, active means well fitted curve in the direction sought with a large enough effect; inconclusive means small, poorly fitted or top-dose-only effect, or another doubt; inactive means no such curve, though single readings can be large; an effect the other way counts as inactive or inconclusive.
SMILES,HT1080-NT tox,DT40 TDP1 no CPT,ELG1 DNA repair,HT1080 IDH1KD tx,DT40 TDP1 CPT,IL-1B inflam inh
COc1ccc(NC(=S)NC(NC(=O)c2cccc3ccccc23)C(Cl)(Cl)Cl)c([N+](=O)[O-])c1 (centres undefined),.,?,?,.,?,-56
CC(=O)N1CCc2c(sc(NC(=O)C3CC3)c2-c2nc3ccccc3s2)C1,?,14.6µM,?,?,16.4µM,-84.5
COc1ccc(C(=O)N2CCN(c3ccc(NC(=O)c4cccs4)cc3)CC2)cc1,.,?,11.6µM,.,?,?
Cc1ccc(C(=O)Nc2nc3nc(-c4ccccc4)cc(=O)n3[nH]2)cc1,.,?,.,.,.,.
Cc1ccc2c(C)nc(Nc3nc(CSc4nc5ccccc5[nH]4)cc(=O)[nH]3)nc2c1,18µM,12µM,4.6µM,11µM,12µM,-86
COc1ccc(Cl)cc1NC(=O)c1nn(C)c2c1CS(=O)(=O)c1ccccc1-2,/,.,/,/,.,/
CCCN1CCC(=O)N([C@H](CSc2ccc(Br)cc2)c2ccccc2)CC1,.,16.4µM,?,.,?,.
O=C(NCC(c1ccco1)N1CCc2ccccc21)C(=O)Nc1ccccc1 (centres undefined),.,?,.,.,.,.
COc1ccc(CNc2nc3c(c(=O)n(Cc4ccc(F)cc4)c(=O)n3C)n2C)cc1,.,?,18µM,.,?,.
Cn1nc(C(C)(C)C)cc1C(=O)NCc1cc(F)cc2c1OCOC2,?,3.7µM,2.6µM,10µM,9.2µM,.
O=C(Nc1cccc(C(=O)N2CCCc3ccccc32)c1)c1ccccc1,?,20.6µM,.,23.1µM,?,.
COc1ccc(C)cc1NC(=O)CSc1nnc(COc2ccc(C)cc2)n1Cc1ccco1,?,?,?,.,?,.
O=C(NCCc1ccccc1)C1CCC(CNS(=O)(=O)c2cccc3cccnc23)CC1 (centres undefined),.,23µM,.,.,16µM,.
COc1ccc(/C=C2\Sc3ccc(C(=O)N4CCN(Cc5ccccc5)CC4)cc3N(C)C2=O)cc1OC,?,3.26µM,23.1µM,.,5.17µM,.
CCn1c(SCC(=O)Nc2ccccc2C(=O)OC)nnc1-c1ccoc1C,.,29µM,.,.,.,.
O=[N+]([O-])c1cc2no[n+]([O-])c2cc1N1CCCCC1,.,0.92µM,/,.,0.58µM,-78
CCc1nc2ccc(C(=O)N3CCN(C(=O)c4ccco4)CC3)cn2c1N(C)Cc1nccs1,.,.,/,.,.,.
Cn1nc(-c2ccc(Cl)cc2)c2cc(C(=O)N3CCN(c4ccccn4)CC3)sc21,.,5.8µM,?,.,5.8µM,.
COC(=O)Cn1cnc(C(=O)Nc2ccc(C)c(C)c2)n1,.,.,?,.,.,.
O=C(NCc1cccs1)c1csc([C@@H]2O[C@H](CO)[C@H](O)[C@H](O)[C@H]2O)n1,.,.,/,?,.,.
CCOc1cc(/C=N/NC(=O)c2cccnc2)ccc1O,.,.,.,.,.,.
O=C(Nc1cccc(OC(F)(F)F)c1)C1Cc2c(-c3ccc(Cl)cc3)ccnc2O1 (centres undefined),?,?,/,?,?,.
c1ccc(-c2nc(NCc3cccnc3)c3oc4ccccc4c3n2)cc1,?,?,23µM,?,?,.
O=C1/C(=C/c2ccccc2)Oc2cc(OC(=O)N3CCOCC3)ccc21,.,?,?,.,?,-68.2
CN(C)c1nc(=NCc2cccs2)ss1,.,0.029µM,/,?,0.026µM,-60
SMILES,HT1080-NT tox,DT40 TDP1 no CPT,ELG1 DNA repair,HT1080 IDH1KD tx,DT40 TDP1 CPT,IL-1B inflam inh
CCOC(=O)c1c(C)[nH]c(C)c1S(=O)(=O)NCc1ccccc1OCC,.,.,.,.,.,.
COc1cccc(NC(=O)c2cccc(S(=O)(=O)N3CCN(Cc4ccccc4)CC3)c2)c1,.,?,?,.,?,?
Cc1ccc(CNS(=O)(=O)c2ccc(N3CCCCS3(=O)=O)cc2)cc1,/,16µM,/,/,12µM,/
CC(C)OC(=O)c1ccc(N2CCN(c3ccc(F)cc3)CC2)nc1,.,?,?,?,?,.
COc1ccc(C)cc1NC(=O)c1nn(-c2ccccc2)cc1OC,14.6µM,20.6µM,?,14.6µM,?,-87.4
Cc1cccc(CCNC(=O)C2CCN(c3ncnc4c3nc3n4CCCCC3)CC2)c1,/,.,/,/,.,/
O=[N+]([O-])c1cccc(N(CC2CO2)S(=O)(=O)c2ccccc2)c1 (centres undefined),?,?,.,?,?,.
N#Cc1c(Nc2ccc(Cl)cc2)s[nH]c1=O,.,11.6µM,.,?,14.6µM,-72.5
CCOC(=O)c1nn2c(C(F)(F)F)cc(-c3ccc(C)cc3)nc2c1Cl,/,.,/,/,.,/
COc1ccc(CCNC(=O)C2CCCN(c3ncnc4c3nc3n4CCCCC3)C2)c(OC)c1 (centres undefined),.,?,?,.,?,.
CN(C)/C=C/C(=O)c1ccn(S(=O)(=O)c2ccccc2)c1,.,.,.,.,.,.
Cc1nnc(N/N=C/c2cc(C)n(-c3ccc(F)cc3)c2C)n1N,23µM,16µM,.,?,13µM,.
COc1cc(OC)c2c(-c3cccc(-c4ccc(C(F)(F)F)cc4)c3)cc(=O)oc2c1,.,2.6µM,.,.,4.6µM,.
c1ccc(-c2nc3ccccn3c2-c2ccccc2)cc1,.,12µM,/,.,?,.
Cn1c2c(c(=O)n(C)c1=O)C(C(F)(F)F)(C(F)(F)F)N=C(C1CCCCC1)N2,.,26µM,?,.,18µM,.
C[C@@H]1[C@H]2CCCC[C@H]2CN(C(=O)OC(C)(C)C)[C@@H]1c1cn(Cc2ccccc2)c2ccc(F)cc12,.,16.4µM,.,.,?,.
O=C(CSc1nnc(-c2ccccc2)n1Cc1ccccc1)NNC(=O)c1ccccc1O,.,26µM,?,.,16µM,.
CC1(C(=O)NCc2cccc(C(F)(F)F)c2)CCN1CCc1ccccc1 (centres undefined),?,?,/,.,?,.
Cc1ccc2cc(CCNC(=O)c3cccs3)c(=O)[nH]c2c1C,.,?,?,.,23.1µM,.
CCOCCCn1c(SCC(=O)Nc2ccc(OC)cc2)nc2ccccc2c1=O,.,18µM,?,.,?,.
COc1ccc(C(=O)NCCc2c[nH]c3ccc(OC)cc23)cc1,.,.,.,.,.,.
